rCAG RNA binder: binds r(CAG) RNA repeats. r(CAG) RNA repeat, TO-PRO-1 dye displacement fluorescence. inhibition, % at 3 µM. 1.3% of 370,000 active. AID 651821;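 active = inhibition above the plate cutoff, the mean of all test compounds on that plate plus 3 SD, cut at about 35% in these data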;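 note: 0% = DMSO alone and 100% = 100 µM mitoxantrone as full dye displacement; higher means more dye released from RNA so lower well fluorescence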
NadD inh: NadD (S. aureus) enzyme inhibition. purified NadD enzyme, colorimetric absorbance read-out. inhibition, % at 20 µM. 0.78% of 360,000 active. AID 602399; in the data active = inhibition above about 26%
FAS-TE inh: blocks the thioesterase domain of human fatty acid synthase. P49327. recombinant FAS-TE, OMFH fluorogenic substrate, fluorescence endpoint. inhibition, % at 15 µM. 0.67% of 360,000 active. AID 602261;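 active = compounds whose normalised, plate-corrected inhibition of enzyme fluorescence in the single-dose primary screen is 50% or more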;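 note: 0% = DMSO with enzyme and 100% = substrate without enzyme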
NR3A LBD binder: modulators (binders) of human NR3A ligand-binding domain | NR3A LBD differential scanning fluorimetry, Tm shift; 0% = protein alone, 100% = glycine-bound protein | Tm shift relative to glycine control, % at 25 µM | 2.5% of 340,000 active;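 active = melting temperature shift of at least 10% of the positive control shift, at one fixed dose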
FAS-TE inh conf: FAS thioesterase (human) inhibition, confirmation; shares compounds with FAS-TE inh; AID 624325; recombinant FAS-TE, OMFH fluorogenic substrate, fluorescence; 45% of 2,300 active; inhibition, % at 15 µM;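 active = compounds inhibiting the enzyme by at least 50% at 15 µM in any one of the replicates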;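 note: 0% = enzyme with DMSO only and 100% = wells lacking enzyme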
An asterisk follows results filed as active; · = no result given. The list is not random: actives were taken first. Their share in the collection is about 4.3%.

SMILES	rCAG RNA binder	NadD inh	FAS-TE inh	NR3A LBD binder	FAS-TE inh conf
O=C(CCNC(=O)c1ccc([N+](=O)[O-])cc1)NCCC1=CCCCC1	-6	-5	76*	1	83*
O=C(CSc1nnc(COc2ccc(Cl)cc2Cl)o1)Nc1ccccn1	-2	4	-1	2	·
C/C=C/C=N/NC(=O)CN(c1ccc(Br)cc1)S(=O)(=O)c1ccccc1	8	6	58*	2	72*
COc1ccc(Oc2c(Br)cnn(Cc3cccc4ccccc34)c2=O)cc1	6	·	·	·	·
COc1cccc(N/N=C/c2cccc(Br)c2O)c1	6	-3	30	9	·
COc1cc(N(C)C)c([N+](=O)[O-])cc1C(=O)NC(C)CNc1ccc([N+](=O)[O-])cc1Cl (stereo unspecified)	1	5	70*	-2	59*
CCCCn1c(=NC(=O)c2ccco2)c(C(=O)OCC)cc2c(=O)n3cccc(C)c3nc21	11	3	56*	-2	27
Cc1cccc(NC(=O)Cn2cnc3c(oc4ccccc43)c2=O)c1	1	2	-6	2	·
CC(NC(=O)C(C(=O)c1cccc([N+](=O)[O-])c1)n1cc(Cl)ccc1=O)c1ccccc1 (stereo unspecified)	2	-3	59*	2	65*
O=C(Oc1ccc(N(Cc2cccs2)C2=NS(=O)(=O)c3ccccc32)cc1)c1ccccc1	1	7	60*	-2	-8
CC(C)(C)OC(=O)NCc1ccc(CNC(=O)c2[nH]cnc2C(=O)NC2CCN(C(=O)OC(C)(C)C)CC2)cc1	·	15	54*	-8	40
CC(=O)N1CCN(S(=O)(=O)c2cccc(C(=O)OCC(=O)N(Cc3ccccc3)C(C)(C)C)c2)CC1	-1	-1	5	0	·
C[C@@H]1ON(C)[C@H]2C[C@H]3c4[nH]c5c(-c6ccc(F)cc6)cccc5c4CCN3C(=O)[C@@H]12	5	·	·	·	·
COc1cc(OC)c(C2=NOC(C(=O)NCc3ccc4c(c3)OCO4)C2)cc1Cl (stereo unspecified)	-3	-5	60*	-1	24
COC(=O)[C@]12CCCCC=C1N(Cc1ccc(OC)cc1)C(=O)[C@@H]2CC(=O)N1CCN(C(=O)C2CC2)CC1	0	·	·	·	·
CC(C)(C)C(=O)Nc1sc2c(c1C#N)CCC2	1	-12	-5	-3	·
O=C(C1CCCN1S(=O)(=O)c1ccccc1[N+](=O)[O-])N1CCc2ccccc2C1 (stereo unspecified)	2	·	·	·	·
CCN(CC)CCCNC(=O)CC1Oc2ccccc2NC1=O (stereo unspecified)	2	·	·	·	·
COC(=O)c1cc(-c2ccc(Oc3ccccc3)cc2)c(=O)n2c1CCC2	0	·	·	·	·
C[C@@]12C[C@@H]3C(=O)N(Cc4ccccc4)CC(=O)N3[C@@H]1N(S(=O)(=O)c1ccccc1)c1ccccc12	8	·	·	·	·
Cc1c(Cl)ccc2c1NC(=O)[C@]21N[C@@H](Cc2ccccc2)[C@H]2C(=O)N(c3ccc(F)cc3)C(=O)[C@H]21	7	7	76*	13*	20
N#Cc1cccc(NC(=O)OCCCN2CCC3(CCCCC3)C2=O)c1	-2	·	·	·	·
CCn1c(=O)n(CC(=O)N2CCN(c3ccc(F)cc3)CC2)c(=O)c2ccccc21	1	·	·	·	·
COC(=O)[C@H]1C[C@@]2(C3C=CC=C3)c3ccccc3N[C@H]2N1	8	·	·	·	·
O=C(c1ccoc1)N1CCC2(CC1)Oc1ccc(F)cc1C(=O)C21CC(c2ccc(Cl)cc2)=NO1 (stereo unspecified)	7	20	74*	0	22
SMILES	rCAG RNA binder	NadD inh	FAS-TE inh	NR3A LBD binder	FAS-TE inh conf
CCOC(=O)c1sc(/N=C/N(C)C)c(C(=O)OCC)c1C	-1	-2	-1	-1	·
CC(O)CNc1nc2sc3c(c2c(=O)n1CCc1ccccc1)CCCCC3 (stereo unspecified)	5	1	47	-3	·
Cn1c(-c2cccc([N+](=O)[O-])c2)cnc1NCc1cccc([N+](=O)[O-])c1	0	-5	55*	0	28
c1cncc(Oc2ccc(NCCc3c[nH]c4ccccc34)cc2)c1	12	·	·	·	·
CCOC(=O)c1c(-c2ccc(OC)cc2)oc2ccc(O)cc12	16	-10	22	-5	·
CCOCC(=O)NC(=O)N1C[C@H]2CON(C)[C@H]2C[C@H]1c1ccc(OC)cc1	2	·	·	·	·
O=c1[nH]c(Nc2ccccc2)cc2ccccc12	-1	-2	29	-1	·
CCn1c(C)cc(/C=C2/SC(=S)N(CC(=O)O)C2=O)c1C	16	-2	-5	0	·
COc1ccccc1CNC(=O)c1cc(S(=O)(=O)N2CCN(c3ccccc3)CC2)ccc1Cl	6	1	65*	1	25
COc1ccc(C2c3c(ccc4ccccc34)Oc3ncn4nc(Cc5ccccc5)nc4c32)cc1OC (stereo unspecified)	2	11	26	0	·
COCC(C)n1c(SCC(=O)N2CC(=O)Nc3ccccc32)nc2ccccc2c1=O (stereo unspecified)	1	4	-5	-3	·
CCOc1ccc(NC(=O)COC(=O)c2cc([N+](=O)[O-])ccc2N2CCOCC2)cc1	0	-3	61*	-8	39
Cc1ccccc1Cn1c(C)nc2ccc([N+](=O)[O-])cc2c1=O	-3	-2	61*	2	51*
Cc1ccc(Cn2c(SCC(=O)N3CC(=O)Nc4ccccc43)nc3ccccc3c2=O)cc1	18	20	53*	-4	23
CC(=O)Oc1ccc(/C=N\NC(=O)c2cc3c(ccc4ccccc43)o2)cc1	2	6	-2	7	·
N#Cc1cc(-c2ccccc2)nc(Oc2ccc(Cl)cc2)n1	1	-3	65*	-9	53*
C=CCN1[C@H](Cc2ccccc2)COc2cc(F)ccc2S1(=O)=O	-3	·	·	·	·
Cc1cc(/C=C2\SC(=S)NC2=O)cc(C)c1O	-3	-5	-6	-8	·
COc1ccc(C2=NN(CN3C(=O)C(=O)c4ccccc43)C(c3cccc([N+](=O)[O-])c3)C2)cc1 (stereo unspecified)	4	15	60*	1	60*
Cc1ccc(-c2cc(C(F)F)n3ncc(C(=O)N4CCc5ccccc54)c3n2)cc1	2	6	52*	1	5
CCOC(=O)CN(C(=O)COc1nc(-c2ccccc2)cc(C)c1C#N)c1cccc(OC)c1	0	-9	52*	0	3
Cc1cccc([C@@H]2[C@@H]3C(=O)N(Cc4ccccc4)C(=O)[C@@H]3[C@]3(Cc4ccccc4)C(=O)N(c4ccc(C(F)(F)F)cc4)C(=O)N23)c1	13	18	90*	-2	27
CCOc1ccc(-c2[nH]ncc2-c2ccc(OC)c(OC)c2)c(O)c1	-2	4	-35	-1	·
N#C/C(=C\c1cc([N+](=O)[O-])c(N2CCCCC2)cc1N1CCCCC1)c1nn(-c2ccccc2)c(N)c1C#N	2	42*	57*	2	1
C[C@H](CO)N1C[C@H](C)[C@@H](CN(C)C(=O)NC2CCCCC2)Oc2c(NC(=O)Nc3ccccc3)cccc2C1=O	1	-8	66*	-10	77*
O=C(COc1ccc([N+](=O)[O-])cc1)NCCC1=CCCCC1	-2	-5	63*	0	64*
